Like-named read-outs stand apart in the source and are kept apart here.
Key:
Parameters in all cases: species or system human, MV4-11 + K-562 + COLO205 + SK-N-BE2 + OVCAR-8
[1] = tested on: ADCK3; conditions: read-out: apparent Kd, n = 1
[2] = tested on: AKT1; conditions: read-out: apparent Kd; compound concentrations: 100 nM and 1000 nM (sheet 'Samples'), CATDS: 7.0300825665370006E-2; n = 1
[3] = tested on: AKT2; conditions: read-out: apparent Kd; compound concentrations: 100 nM and 1000 nM (sheet 'Samples'), CATDS: 7.1049746121653101E-2; n = 1
[4] = tested on: AKT3; conditions: read-out: apparent Kd, compound concentrations: 100 nM and 1000 nM (sheet 'Samples'), n = 1
[5] = tested on: CAMK4; conditions: read-out: apparent Kd, compound concentrations: 100 nM and 1000 nM (sheet 'Samples'), n = 1
[6] = tested on: CSNK1A1; conditions: read-out: apparent Kd; compound concentrations: 100 nM and 1000 nM (sheet 'Samples'), CATDS: 6.8994714696940407E-2; n = 1
[7] = tested on: MAP2K1; conditions: read-out: apparent Kd; compound concentrations: 100 nM and 1000 nM (sheet 'Samples'), CATDS: 7.1306793514003305E-2; n = 1
[8] = tested on: MAP2K2; conditions: read-out: apparent Kd, compound concentrations: 100 nM and 1000 nM (sheet 'Samples'), n = 1
[9] = tested on: MAPK9; conditions: read-out: apparent Kd; compound concentrations: 100 nM and 1000 nM (sheet 'Samples'), CATDS: 6.4176537599483302E-2; n = 1
[10] = tested on: NQO1; conditions: read-out: apparent Kd, compound concentrations: 100 nM and 1000 nM (sheet 'Samples'), n = 1
[11] = tested on: PIM2; conditions: read-out: apparent Kd; compound concentrations: 100 nM and 1000 nM (sheet 'Samples'), CATDS: 7.6487231298609404E-2; n = 1
[12] = tested on: PYGL; conditions: read-out: apparent Kd; compound concentrations: 100 nM and 1000 nM (sheet 'Samples'), CATDS: 6.9677029727435405E-2; n = 1
[13] = tested on: RIOK2; conditions: read-out: apparent Kd; compound concentrations: 100 nM and 1000 nM (sheet 'Samples'), CATDS: 6.63813283152343E-2; n = 1
[14] = tested on: SMC4; conditions: read-out: apparent Kd; compound concentrations: 100 nM and 1000 nM (sheet 'Samples'), CATDS: 6.4174106680799994E-2; n = 1
[15] = tested on: BTK; conditions: read-out: apparent Kd; compound concentrations: 100 nM and 1000 nM (sheet 'Samples'), CATDS: 0.33731493843611998; n = 1
[16] = tested on: JAK2; conditions: read-out: apparent Kd, n = 1
[17] = tested on: PIK3C3; conditions: read-out: apparent Kd; compound concentrations:100 nM and 1000 nM (sheet 'Samples'); n = 1
[18] = tested on: TEC; conditions: read-out: apparent Kd; compound concentrations:100 nM and 1000 nM (sheet 'Samples'); n = 1
[19] = tested on: ZAK; conditions: read-out: apparent Kd, n = 1
[20] = tested on: ARAF; conditions: read-out: apparent Kd; compound concentrations: 100 nM and 1000 nM (sheet 'Samples'), CATDS: 0.31382782577056201; n = 1
[21] = tested on: PIK3CB; conditions: read-out: apparent Kd; compound concentrations: 100 nM and 1000 nM (sheet 'Samples'), CATDS: 0.29308113927572399; n = 1
[22] = tested on: ADCK1; conditions: read-out: apparent Kd, compound concentrations: 100 nM and 1000 nM (sheet 'Samples'), n = 1
[23] = tested on: FLT3; conditions: read-out: apparent Kd, compound concentrations: 100 nM and 1000 nM (sheet 'Samples'), n = 1
[24] = tested on: LIMK1; conditions: read-out: apparent Kd; compound concentrations: 100 nM and 1000 nM (sheet 'Samples'), CATDS: 6.0612482504371901E-2; n = 1
[25] = tested on: LYN; conditions: read-out: apparent Kd; compound concentrations: 100 nM and 1000 nM (sheet 'Samples'), CATDS: 6.5965838221970899E-2; n = 1
[26] = tested on: MAPK14; conditions: read-out: apparent Kd; compound concentrations: 100 nM and 1000 nM (sheet 'Samples'), CATDS: 7.0797769182365994E-2; n = 1
[27] = tested on: MTOR; conditions: read-out: apparent Kd; compound concentrations: 100 nM and 1000 nM (sheet 'Samples'), CATDS: 8.3808219559409397E-2; n = 1
[28] = tested on: PIK3CD; conditions: read-out: apparent Kd; compound concentrations: 100 nM and 1000 nM (sheet 'Samples'), CATDS: 0.184193400818676; n = 1
[29] = tested on: PRKACG; conditions: read-out: apparent Kd; compound concentrations: 100 nM and 1000 nM (sheet 'Samples'), CATDS: 7.8396451474863002E-2; n = 1
[30] = tested on: PRKDC; conditions: read-out: apparent Kd; compound concentrations: 100 nM and 1000 nM (sheet 'Samples'), CATDS: 6.9640678326095301E-2; n = 1
[31] = tested on: RET; conditions: read-out: apparent Kd; compound concentrations: 100 nM and 1000 nM (sheet 'Samples'), CATDS: 7.1676948179133407E-2; n = 1
[32] = tested on: T1, T10; conditions: read-out: apparent Kd; compound concentrations: 100 nM and 1000 nM (sheet 'Samples'), CATDS: 5.8337212061708103E-2; n = 1
T1 construct: gene NAT10

[33] = tested on: PDGFRB; conditions: read-out: apparent Kd; compound concentrations: 100 nM and 1000 nM (sheet 'Samples'), CATDS: 0.32052418925239901; n = 1
[34] = tested on: CDK13; conditions: read-out: apparent Kd; compound concentrations: 100 nM and 1000 nM (sheet 'Samples'), CATDS: 0.20413342280503199; n = 1
[35] = tested on: BRAF; conditions: read-out: apparent Kd; compound concentrations: 100 nM and 1000 nM (sheet 'Samples'), CATDS: 0.639948734699749; n = 1
[36] = tested on: MAP2K5; conditions: read-out: apparent Kd; compound concentrations: 100 nM and 1000 nM (sheet 'Samples'), CATDS: 0.203043275988008; n = 1
[37] = tested on: PTK6; conditions: read-out: apparent Kd; compound concentrations: 100 nM and 1000 nM (sheet 'Samples'), CATDS: 0.17376653089903399; n = 1
[38] = tested on: RIPK3; conditions: read-out: apparent Kd; compound concentrations: 100 nM and 1000 nM (sheet 'Samples'), CATDS: 9.1073681697651607E-2; n = 1
[39] = tested on: TESK1; conditions: read-out: apparent Kd; compound concentrations: 100 nM and 1000 nM (sheet 'Samples'), CATDS: 9.2639666275084007E-2; n = 1
[40] = compound concentrations:100 nM and 1000 nM (sheet 'Samples')

## O=C(NC1CCN(c2ccnc(Nc3ccc(F)cc3)n2)C1)c1cc2ccccc2s1 (stereo not drawn) [GSK1379716A]
[1]; compound concentrations: 100 nM and 1000 nM (sheet 'Samples'), CATDS: 8.9568558281788502E-2
  potency estimated from few doses: 1140 nM
[2]
  potency estimated from few doses: 1780 nM
[3]
  potency estimated from few doses: 1740 nM
[4]; CATDS: 7.9002074728764499E-2
  potency estimated from few doses: 1420 nM
[5]; CATDS: 6.2704005161184906E-2
  potency estimated from few doses: 2280 nM
[6]
  potency estimated from few doses: 1850 nM
[7]
  potency estimated from few doses: 1730 nM
[8]; CATDS: 7.3872380173305399E-2
  potency estimated from few doses: 1610 nM
[9]
  potency estimated from few doses: 2160 nM
[10]; CATDS: 8.1829364824624801E-2
  potency estimated from few doses: 1330 nM
[11]
  potency estimated from few doses: 1500 nM
[12]
  potency estimated from few doses: 1810 nM
[13]
  potency estimated from few doses: 2010 nM
[14]
  potency estimated from few doses: 2160 nM

## C=CC(=O)Nc1cc(-n2c(=O)ccc3cnc4ccc(-c5ccc(NS(C)(=O)=O)cc5)cc4c32)ccc1C [BMX-IN-1]
[1]; [40]
  potency estimated from few doses: 1160 nM
[15]
  potency estimated from few doses: 186 nM
[16]; [40]
  potency estimated from few doses: 466 nM
[17]
  potency estimated from few doses: 1530 nM
[18]
  potency estimated from few doses: 540 nM
[19]; [40]
  potency estimated from few doses: 782 nM

## N#Cc1c(C(=O)c2ccccc2)cnn1-c1ccccc1 [RO1150868-000]
[1]; compound concentrations: 100 nM and 1000 nM (sheet 'Samples'), CATDS: 0.41640381160796702
  potency estimated from few doses: 510 nM
[20]
  potency estimated from few doses: 875 nM
[21]
  potency estimated from few doses: 1020 nM

## CN(c1ccc(NC(=O)Nc2cc(C(F)(F)F)ccc2F)cc1)c1ccnc(Nc2ccc(S(N)(=O)=O)cc2)n1 [GW809893X]
[22]; CATDS: 6.3645310719154996E-2
  potency estimated from few doses: 1370 nM
[23]; CATDS: 0.35383441234921298
  potency estimated from few doses: 36.1 nM
[16]; compound concentrations: 100 nM and 1000 nM (sheet 'Samples'), CATDS: 0.243308820463081
  potency estimated from few doses: 65 nM
[24]
  potency estimated from few doses: 1630 nM
[25]
  potency estimated from few doses: 1210 nM
[26]
  potency estimated from few doses: 973 nM
[27]
  potency estimated from few doses: 610 nM
[28]
  potency estimated from few doses: 107 nM
[29]
  potency estimated from few doses: 728 nM
[30]
  potency estimated from few doses: 1020 nM
[31]
  potency estimated from few doses: 938 nM
[32]
  potency estimated from few doses: 1880 nM

## COc1cc(Nc2ncc(-c3ccccc3)o2)cc(OC)c1 [GW631581B]
[22]; CATDS: 0.14545775949077999
  potency estimated from few doses: 1650 nM
[5]; CATDS: 0.15107138054909999
  potency estimated from few doses: 1410 nM
[23]; CATDS: 0.830735386752396
  potency estimated from few doses: 8.16 nM
[8]; CATDS: 0.139234608718731
  potency estimated from few doses: 2010 nM
[33]
  potency estimated from few doses: 85.4 nM

## Cc1ccc(C)c(NC(=O)NC2CCN(c3ccnc(Nc4ccc(F)cc4)n3)C2)c1 (stereo not drawn) [GSK1379720A]
[1]; compound concentrations: 100 nM and 1000 nM (sheet 'Samples'), CATDS: 0.42611261301479197
  potency estimated from few doses: 388 nM
[4]; CATDS: 0.236310491034597
  potency estimated from few doses: 1130 nM
[34]
  potency estimated from few doses: 1630 nM
[10]; CATDS: 0.22110563940730901
  potency estimated from few doses: 1330 nM

## CCCS(=O)(=O)Nc1ccc(F)c(-n2cc(-c3cncc(OC)c3)nn2)c1F [BI00865461]
[1]; compound concentrations: 100 nM and 1000 nM (sheet 'Samples'), CATDS: 9.7263378995511504E-2
  potency estimated from few doses: 1210 nM
[35]
  potency estimated from few doses: 7.45 nM
[36]
  potency estimated from few doses: 70.4 nM
[37]
  potency estimated from few doses: 108 nM
[38]
  potency estimated from few doses: 1790 nM
[39]
  potency estimated from few doses: 1610 nM
[19]; compound concentrations: 100 nM and 1000 nM (sheet 'Samples'), CATDS: 0.21269926478279999
  potency estimated from few doses: 62.5 nM

— article PMC11062922 (Nature Chemical Biology, 2023)
